For three molecules, AC50 and outcome results are on record in PubChem BioAssay (EPA / NIEHS).

The nature of experiment [1]: ATG_M_61_CIS: Attagene CIS-FACTORIAL HepG2 Assay for M61 Transcription Factor (Internal Marker) (AID 2282937). The note with it: HepG2 Attagene CIS-FACTORIAL M61 internal marker reporter; actives raise or lower the signal. The gist of the method: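 Fluorescence from labelled cDNA fragments, separated by capillary electrophoresis, quantifies reporter induction. HepG2 cells bearing transiently transfected cis-promoter MRTUs were incubated with test chemical for 24 h; DMSO defined baseline for gain/loss fitting.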

Experiment [2] in a line: ATG_EGR_CIS: Attagene CIS-FACTORIAL HepG2 Assay for human Early Growth Response 1 (EGR1) (AID 2282938). The conditions noted are these: HepG2 Attagene CIS-FACTORIAL EGR reporter mRNA; actives raise or lower the signal. The essentials: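 Cell-based multiplex transcription assay: HepG2 carrying transfected cis-element reporter units, 24 h chemical treatment. Fluorescence from capillary electrophoresis of RT-PCR products gives mRNA levels; fitting is bidirectional relative to DMSO.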

Experiment [3] in a line: ATG_M_19_CIS: Attagene CIS-FACTORIAL HepG2 Assay for M19 Transcription Factor (Internal Marker) (AID 2282939). The note with it: HepG2 Attagene CIS-FACTORIAL M19 internal marker reporter; actives raise or lower the signal. The essentials:
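Signals come from fluorescence of labelled reporter-specific PCR fragments resolved by capillary electrophoresis, following 24 h treatment of HepG2 cells transfected with cis-promoter reporter units; activity was fitted in both directions relative to DMSO.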

A short description of experiment [4]: ATG_ERE_CIS: Attagene CIS-FACTORIAL HepG2 Assay for Estrogen Response Element (ERE) (AID 2282940). The note with it: HepG2 ERE cis-reporter, Attagene RNA transcript; actives raise or lower the signal. The gist of the method: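 Fluorescence of capillary-separated, FAM-labelled reporter cDNA fragments indicates reporter mRNA levels in HepG2 cells exposed to chemicals for 24 h. Transient transfection with cis-regulated units; data fitted in both directions against DMSO.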

Experiment [5] addresses Hepatocyte nuclear factor 3-beta (Homo sapiens) (UniProt Q9Y261). Put plainly: ATG_FoxA2_CIS: Attagene CIS-FACTORIAL HepG2 Assay for human Forkhead box A2 (FOXA2) (AID 2282942). The conditions noted are these: HepG2 cis-reporter transcription factor activity, 24 h; actives raise or lower the signal. The essentials: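 In transiently transfected human HepG2 cells, promoter-driven reporter mRNA levels after 24 h chemical exposure are determined via RT-PCR with capillary electrophoresis. DMSO serves as baseline for bidirectional fitting.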

Experiment [6] is described as follows: ATG_GATA_CIS: Attagene CIS-FACTORIAL HepG2 Assay for human GATA Binding Protein (AID 2282944). The conditions noted are these: HepG2 GATA cis-element reporter, Attagene multiplex mRNA; actives raise or lower the signal. The gist of the method:
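After transfecting HepG2 cells with multiple cis-regulated reporter units, chemicals are dosed for 24 h; isolated RNA undergoes RT-PCR and fluorescent labeling before capillary electrophoresis, with activity expressed against DMSO.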

Experiment [7] in a line: ATG_GLI_CIS: Attagene CIS-FACTORIAL HepG2 Assay for human Zinc Finger Protein GLI1 (AID 2282945). The note with it: HepG2, Attagene cis-factorial reporter mRNA, GLI element; actives raise or lower the signal. The essentials:
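Transiently transfected HepG2 cells report endogenous transcription factor activity via cis-element-driven reporter units. After 24 h compound exposure, reporter mRNA was measured by RT-PCR with capillary electrophoresis; bidirectional fitting against DMSO baseline.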

Experiment [8] is described as follows: ATG_GRE_CIS: Attagene CIS-FACTORIAL HepG2 Assay for human Glucocorticoid Response Elements (GRE) (AID 2282947). The note with it: HepG2 GRE cis-reporter, Attagene multiplex mRNA; actives raise or lower the signal. The gist of the method: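 Transiently transfected HepG2 cells carrying GRE cis-reporter units (endogenous TF activity) dosed 24 h; reporter mRNA quantified by RT-PCR, 6-FAM labelling, HpaI digestion and capillary electrophoresis. Bidirectional fit versus DMSO baseline.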

Experiment [9] is described as follows: ATG_ISRE_CIS: Attagene CIS-FACTORIAL HepG2 Assay for human Interferon Regulatory Factor 1 (IRF1) binding to an Interferon-Stimulated Response Element (ISRE) (AID 2282948). The conditions noted are these: HepG2 ISRE cis-reporter (Attagene), mRNA transcription readout; actives raise or lower the signal. The gist of the method:
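HepG2 cells transiently transfected with multiplexed cis-promoter reporter units; after 24 h compound exposure, reporter mRNA quantified by RT-PCR, FAM labelling, HpaI digestion and capillary electrophoresis. Bidirectional fit versus DMSO baseline.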

Experiment [10] is described as follows: ATG_M_32_CIS: Attagene CIS-FACTORIAL HepG2 Assay for M32 Transcription Factor (Internal Marker) (AID 2282949).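 Also: background control marker of the multiplexed CIS panel rather than a real target.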 The note with it: HepG2 Attagene cis-factorial M32 reporter, mRNA; actives raise or lower the signal. The gist of the method: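 HepG2 cells transiently transfected with multiplexed cis-regulated reporter units, dosed 24 h. Reporter mRNA quantified by RT-PCR, 6-FAM labelling, HpaI digestion and capillary electrophoresis; bidirectional fit vs DMSO.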

A short description of experiment [11]: ATG_M_06_CIS: Attagene CIS-FACTORIAL HepG2 Assay for M06 Transcription Factor (Internal Marker) (AID 2282950). The conditions noted are these: HepG2 Attagene CIS-FACTORIAL M06 internal marker reporter; actives raise or lower the signal. The gist of the method: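 HepG2 liver cells, 24 h exposure. Reporter transcripts from transfected cis-element constructs quantified by RT-PCR/capillary electrophoresis fluorescence. Bidirectional curve fit against DMSO.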

In experiment [12] the target is Hypoxia-inducible factor 1-alpha (Homo sapiens) (UniProt Q16665). The experiment in a line: ATG_HIF1a_CIS: Attagene CIS-FACTORIAL HepG2 Assay for human Hypoxia Inducible Factor 1 (HIF1A) (AID 2282951). The conditions noted are these: HepG2 Attagene cis-factorial HIF1a reporter transcription; actives raise or lower the signal. The essentials: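 In this multiplexed cell assay, HepG2 cells bearing transfected cis reporters are dosed for 24 h and reporter mRNA is read by RT-PCR plus capillary electrophoresis; signal increases and decreases are both scored against DMSO.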
Sequence of Hypoxia-inducible factor 1-alpha (Homo sapiens) (Q16665 whole entry, looked up): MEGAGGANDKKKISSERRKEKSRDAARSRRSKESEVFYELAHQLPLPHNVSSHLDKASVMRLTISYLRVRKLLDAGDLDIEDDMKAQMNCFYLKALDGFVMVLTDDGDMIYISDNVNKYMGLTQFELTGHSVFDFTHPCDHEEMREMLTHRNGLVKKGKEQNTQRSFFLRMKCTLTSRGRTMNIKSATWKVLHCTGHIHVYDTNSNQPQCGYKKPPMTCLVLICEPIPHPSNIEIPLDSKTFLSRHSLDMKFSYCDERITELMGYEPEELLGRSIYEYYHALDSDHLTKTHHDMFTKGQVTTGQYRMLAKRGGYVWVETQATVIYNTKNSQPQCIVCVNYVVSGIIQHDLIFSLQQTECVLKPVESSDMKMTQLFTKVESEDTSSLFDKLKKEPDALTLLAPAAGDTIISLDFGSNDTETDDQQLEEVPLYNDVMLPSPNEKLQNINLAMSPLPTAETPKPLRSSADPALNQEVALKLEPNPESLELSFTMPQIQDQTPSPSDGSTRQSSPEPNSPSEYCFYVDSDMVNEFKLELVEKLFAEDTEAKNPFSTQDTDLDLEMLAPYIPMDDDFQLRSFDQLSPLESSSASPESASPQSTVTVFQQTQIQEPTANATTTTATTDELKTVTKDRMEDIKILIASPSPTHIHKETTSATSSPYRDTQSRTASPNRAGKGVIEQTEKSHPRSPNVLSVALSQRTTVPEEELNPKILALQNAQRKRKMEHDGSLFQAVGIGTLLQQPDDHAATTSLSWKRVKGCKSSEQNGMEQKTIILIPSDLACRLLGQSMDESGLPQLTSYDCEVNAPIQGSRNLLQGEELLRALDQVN

Experiment [13] concerns the target Hepatocyte nuclear factor 6 (Homo sapiens) (UniProt Q9UBC0). Put plainly: ATG_HNF6_CIS: Attagene CIS-FACTORIAL HepG2 Assay for human Hepatocyte Nuclear Factor 6 (HNF6) (AID 2282952). The conditions noted are these: HepG2 Attagene cis-factorial HNF6 reporter transcription; actives raise or lower the signal. The essentials: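 Multiplexed mRNA reporter assay in transfected HepG2; 24 h dosing; RT-PCR plus capillary electrophoresis fluorescence; DMSO-referenced bidirectional curve fitting.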

Experiment [14] addresses Heat shock factor protein 1 (Homo sapiens) (UniProt Q00613). The experiment in a line: ATG_HSE_CIS: Attagene CIS-FACTORIAL HepG2 Assay for human Heat Shock Transcription Factor 1 (HSE) (AID 2282953). The conditions noted are these: HepG2 HSE cis-reporter, Attagene RNA transcription; actives raise or lower the signal. The essentials:
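Endogenous transcription factor activity captured via cis-promoter reporter units transfected into HepG2; treatment lasted 24 h. Fluorescence intensity of reporter fragments analysed with bidirectional curve fitting, DMSO baseline.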

Experiment [15] can be described thus: ATG_MRE_CIS: Attagene CIS-FACTORIAL HepG2 Assay for human Metal Responsive Element (MRE) (AID 2282954). The note with it: HepG2 MRE cis-reporter transcription, Attagene multiplex; actives raise or lower the signal. The essentials:
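HepG2 cells transiently transfected with cis-element-driven reporter units; mRNA measured 24 h after dosing. Reporter transcripts quantified by RT-PCR, FAM labelling, HpaI digestion and capillary electrophoresis; bidirectional fit versus DMSO.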

Experiment [16] in a line: ATG_PBREM_CIS: Attagene CIS-FACTORIAL HepG2 Assay for human Phenobarbital-responsive Enhancer Module (PBREM) (AID 2282955). The note with it: HepG2 PBREM cis-reporter, Attagene multiplexed transcription; actives raise or lower the signal. The gist of the method: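 After a 24 h incubation with test chemical, transfected HepG2 cells yield total RNA; reporter-specific RT-PCR products are fluorescently labelled, HpaI-digested and resolved by capillary electrophoresis against ROX size standards.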

Experiment [17] concerns the target Paired box protein Pax-6 (Homo sapiens) (UniProt P26367). The experiment in a line: ATG_Pax6_CIS: Attagene CIS-FACTORIAL HepG2 Assay for human Paired Box 6 (PAX6) (AID 2282956). The note with it: HepG2 CIS-FACTORIAL PAX6 reporter transcription, RNA readout; actives raise or lower the signal. The gist of the method:
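HepG2 cells transiently transfected with multiplexed cis-promoter reporter units (endogenous TF activity) were dosed for 24 h. Reporter mRNA was quantified by RT-PCR, 6-FAM labeling, HpaI digestion and capillary electrophoresis; bidirectional fitting versus DMSO baseline.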

Experiment [18] can be described thus: ATG_Ets_CIS: Attagene CIS-FACTORIAL HepG2 Assay for human Erythroblast Transformation Specific (ETS) (AID 2282941). The note with it: HepG2 ETS cis-reporter transcription, actives raise or lower the signal. The gist of the method:
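HepG2 cells transiently transfected with cis-promoter reporter transcription units were dosed for 24 h; reporter mRNA was measured by RT-PCR, 6-FAM primer extension, HpaI digestion and capillary electrophoresis, with bidirectional fitting against DMSO baseline.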

Experiment [19] in a line: ATG_FoxO_CIS: Attagene CIS-FACTORIAL HepG2 Assay for human Forkhead box O (FoxO) (AID 2282943). The note with it: HepG2 Attagene cis-reporter, FoxO element, mRNA; actives raise or lower the signal. The gist of the method:
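Read-out: fluorescence of 6-FAM-labelled reporter cDNA fragments resolved by capillary electrophoresis. Transiently transfected HepG2 cells were dosed for 24 h; activity fitted in both directions relative to DMSO controls.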

Experiment [20] addresses Bile acid receptor (Homo sapiens) (UniProt Q96RI1). Put plainly: ATG_IR1_CIS: Attagene CIS-FACTORIAL HepG2 Assay for human Nuclear Receptor Subfamily 1 Group H Member 4 (NR1H4), IR1 submotif (AID 2282946). The note with it: IR1 reporter transcription, actives raise or lower the signal. The gist of the method: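 HepG2 cells transiently transfected with multiple cis-promoter-driven reporter units to measure endogenous transcription factor activity; 24 h exposure. Reporter mRNA read by RT-PCR, FAM labelling, HpaI digestion and capillary electrophoresis. Bidirectional fit versus DMSO.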

The source made the active and inactive calls. The calls were made as follows: active = hit-call score of the fitted dose curve at least 0.9, where 1 is the maximum; inactive = score below 0.9.

Sequence of Hepatocyte nuclear factor 6 (Homo sapiens) (Q9UBC0 whole entry, looked up): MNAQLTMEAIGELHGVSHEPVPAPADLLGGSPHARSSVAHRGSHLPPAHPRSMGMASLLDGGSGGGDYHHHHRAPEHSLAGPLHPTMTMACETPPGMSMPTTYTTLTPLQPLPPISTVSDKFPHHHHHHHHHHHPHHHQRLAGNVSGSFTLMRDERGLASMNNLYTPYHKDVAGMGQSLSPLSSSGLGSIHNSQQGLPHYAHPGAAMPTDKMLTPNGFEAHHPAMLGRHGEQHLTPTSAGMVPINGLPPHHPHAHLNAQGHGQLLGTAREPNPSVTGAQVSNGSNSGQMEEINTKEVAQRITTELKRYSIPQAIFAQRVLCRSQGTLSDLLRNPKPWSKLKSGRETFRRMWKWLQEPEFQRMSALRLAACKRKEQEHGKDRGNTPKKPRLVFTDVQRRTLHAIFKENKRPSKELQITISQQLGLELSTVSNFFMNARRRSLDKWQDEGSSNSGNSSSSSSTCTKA
Sequence of Hepatocyte nuclear factor 3-beta (Homo sapiens) (Q9Y261 whole entry, looked up): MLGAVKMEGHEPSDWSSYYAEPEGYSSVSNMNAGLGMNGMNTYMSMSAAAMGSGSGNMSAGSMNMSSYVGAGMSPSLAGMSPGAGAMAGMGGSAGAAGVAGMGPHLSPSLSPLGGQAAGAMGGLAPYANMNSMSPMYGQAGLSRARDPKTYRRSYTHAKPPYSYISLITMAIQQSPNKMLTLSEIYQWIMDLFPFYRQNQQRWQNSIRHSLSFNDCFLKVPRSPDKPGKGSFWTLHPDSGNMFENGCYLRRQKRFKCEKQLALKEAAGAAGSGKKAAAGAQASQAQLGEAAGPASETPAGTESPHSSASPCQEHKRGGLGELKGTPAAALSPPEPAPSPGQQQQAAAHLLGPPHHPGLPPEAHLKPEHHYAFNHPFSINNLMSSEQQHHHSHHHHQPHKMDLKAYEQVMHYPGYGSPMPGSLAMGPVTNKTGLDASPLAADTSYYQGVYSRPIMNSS
Sequence of Paired box protein Pax-6 (Homo sapiens) (P26367 whole entry, looked up): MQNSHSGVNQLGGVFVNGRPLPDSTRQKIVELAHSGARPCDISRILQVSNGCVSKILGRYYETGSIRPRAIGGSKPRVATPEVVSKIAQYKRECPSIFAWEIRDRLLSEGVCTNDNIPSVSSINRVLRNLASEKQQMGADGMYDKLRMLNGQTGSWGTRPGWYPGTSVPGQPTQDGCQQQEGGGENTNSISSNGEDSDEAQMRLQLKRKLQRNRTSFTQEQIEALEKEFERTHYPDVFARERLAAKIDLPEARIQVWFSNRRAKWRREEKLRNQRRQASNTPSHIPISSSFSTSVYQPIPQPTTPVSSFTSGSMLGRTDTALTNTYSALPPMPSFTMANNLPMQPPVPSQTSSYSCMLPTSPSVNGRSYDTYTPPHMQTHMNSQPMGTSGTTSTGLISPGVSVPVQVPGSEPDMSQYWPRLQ
Sequence of Heat shock factor protein 1 (Homo sapiens) (Q00613 whole entry, looked up, the tested form may be a part): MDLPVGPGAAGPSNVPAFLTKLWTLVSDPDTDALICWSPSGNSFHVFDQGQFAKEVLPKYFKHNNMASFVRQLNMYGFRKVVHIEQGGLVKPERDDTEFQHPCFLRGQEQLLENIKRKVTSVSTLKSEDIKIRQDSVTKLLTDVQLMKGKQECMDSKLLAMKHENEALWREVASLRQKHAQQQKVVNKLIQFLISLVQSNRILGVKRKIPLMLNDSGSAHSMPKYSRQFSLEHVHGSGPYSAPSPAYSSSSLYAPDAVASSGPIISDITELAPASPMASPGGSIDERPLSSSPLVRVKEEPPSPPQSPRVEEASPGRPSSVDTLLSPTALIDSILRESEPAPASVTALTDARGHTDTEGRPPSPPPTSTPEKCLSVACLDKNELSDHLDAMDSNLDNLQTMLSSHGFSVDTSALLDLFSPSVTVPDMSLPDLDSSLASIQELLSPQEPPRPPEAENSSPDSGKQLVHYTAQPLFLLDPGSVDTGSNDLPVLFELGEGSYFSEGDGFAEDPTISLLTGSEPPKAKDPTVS
Sequence of Bile acid receptor (Homo sapiens) (Q96RI1 whole entry, looked up): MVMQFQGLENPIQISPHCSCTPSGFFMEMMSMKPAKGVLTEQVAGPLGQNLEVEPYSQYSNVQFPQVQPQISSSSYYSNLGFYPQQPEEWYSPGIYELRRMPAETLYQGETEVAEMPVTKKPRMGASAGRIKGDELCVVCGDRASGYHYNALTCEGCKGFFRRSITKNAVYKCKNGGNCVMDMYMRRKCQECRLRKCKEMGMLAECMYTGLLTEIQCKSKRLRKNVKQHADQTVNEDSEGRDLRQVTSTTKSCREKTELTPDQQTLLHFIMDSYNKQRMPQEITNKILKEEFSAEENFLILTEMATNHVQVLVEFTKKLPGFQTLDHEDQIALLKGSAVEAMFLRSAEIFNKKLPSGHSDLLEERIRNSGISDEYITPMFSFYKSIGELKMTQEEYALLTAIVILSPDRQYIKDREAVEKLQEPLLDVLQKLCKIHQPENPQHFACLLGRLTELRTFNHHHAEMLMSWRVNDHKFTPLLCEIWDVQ

For `O=C1c2ccccc2C(=O)C1C(=O)C(c1ccccc1)c1ccc(Cl)cc1` (stereo not drawn), the concentration at half-maximal activity (AC50) in experiment [1] is 88.4 µM (active); in experiment [2], 13.1 µM (active); in [3] it was 33.4 µM (active); in experiment [5], 11.9 µM (active); in experiment [7], 166 µM (active); in experiment [9] it was 20 µM (active). The AC50 in [11] is 88.4 µM (active); in [13] it was 61.5 µM (active); in [14], 62.8 µM (active); in experiment [15] it was 17.8 µM (active); in [16], 9.73 µM (active); in [17] it was 8.23 µM (active). The molecule was classed as inactive in experiment [4], in [6], in experiment [8], in experiment [10] and in experiment [12].

For the molecule `CC(C)CC(C)(c1ccc(O)cc1)c1ccc(O)cc1`, the result in experiment [1], in [3], in experiment [18], in [5], in [19] and in experiment [6] was inactive. The result in experiment [7], in [20], in [8], in experiment [10], in experiment [11] and in [12] was inactive. In addition, the molecule was classed as inactive in experiment [13] and in experiment [16]. Moreover, the AC50 in [2] is 17.5 µM (active); in experiment [9] it was 11.1 µM (active); in [15], 16.6 µM (active); in [17] it was 17.2 µM (active).

Consider `O=[N+]([O-])c1c2ccccc2cc2ccccc12`, for which the molecule was called inactive in [1], in experiment [2], in experiment [3], in experiment [5], in [19] and in experiment [6]. Further, the molecule was classed as inactive in experiment [7], in [8], in experiment [9], in experiment [10], in experiment [11] and in [12]. Further, the molecule was classed as inactive in experiment [13], in [14], in experiment [15], in experiment [16] and in experiment [17]. In experiment [4], the AC50 was 7.14 µM (active).

What is called AC50 is the midpoint of the concentration-response curve, whichever way the signal moves.
